Reference: PubChem BioAssay (NCATS)
Values joined by “and” are separate entries in the source; they are usually repeats but may differ in a detail not shown here. Identical values can stand only once. Values without a mark were called inactive. Results filed as inconclusive are left out. Active and inactive are the calls of the source. Unless noted, calls come from the whole dose curve; as a rule, active = well fitted curve in either direction with a large enough effect (not every such curve was filed as active); inconclusive = small, poorly fitted or top-dose-only effect, or another doubt; inactive = flat fitted curve, though single readings scatter.

Legend:
[1] = AP1 Signaling Pathway (AID 357); settings: ME-180 AP-1-bla reporter, EGF-induced, beta-lactamase ratio, 5 h;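 note: ME-180 reporter cells stimulated with EGF at its EC50 level; % is set by controls: 0 for no effect and ±100 for the full control effect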
Procedure, shortened: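 Titration-series screen for positive or negative modulators of EC50 EGF-induced signaling in ME-180 cells carrying an AP-1-driven beta-lactamase reporter. After 5 hours at 37 degrees Celsius, CCF4 460nm/530nm emission ratio gave %Activity; AC50 values derived.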

[2] = molecular target: Cytochrome P450 1A2 (Homo sapiens) (UniProt P05177); assay: p450-cyp1a2 (AID 410; calls by dose curve; note: potency is the fitted concentration of half-maximal effect;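 for activity change, negative = inhibition: -100% = full effect of reference inhibitor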); settings: recombinant CYP1A2, luciferin-ME demethylation, luminescence; series mostly up to 57 µM
Sequence of Cytochrome P450 1A2 (Homo sapiens) (P05177 whole entry, looked up): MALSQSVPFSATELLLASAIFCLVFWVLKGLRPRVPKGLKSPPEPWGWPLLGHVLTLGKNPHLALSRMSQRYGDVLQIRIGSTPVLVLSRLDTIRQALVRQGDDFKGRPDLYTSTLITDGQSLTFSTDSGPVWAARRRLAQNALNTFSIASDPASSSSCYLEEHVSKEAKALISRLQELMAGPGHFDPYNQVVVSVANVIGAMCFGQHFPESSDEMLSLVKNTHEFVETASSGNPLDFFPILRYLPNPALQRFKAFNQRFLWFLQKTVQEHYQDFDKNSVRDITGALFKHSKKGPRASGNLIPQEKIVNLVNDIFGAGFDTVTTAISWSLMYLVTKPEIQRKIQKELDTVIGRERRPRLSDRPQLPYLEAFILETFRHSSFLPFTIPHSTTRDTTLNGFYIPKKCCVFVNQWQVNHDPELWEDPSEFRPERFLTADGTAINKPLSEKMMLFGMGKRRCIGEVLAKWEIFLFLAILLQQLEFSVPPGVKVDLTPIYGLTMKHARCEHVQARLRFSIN
Procedure, shortened: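 20nM CYP1A2, 100uM Luciferin-ME (=Km), 100mM KPO4; cpd 10 min RT; +NADPH regen, 60 min RT; stop/detect 20 min; luminescence. Normalized to furafylline 57 uM = full inhibition.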

[3] = NFAT Signaling Pathway (AID 444); settings: Jurkat NFAT-bla M1, carbachol, beta-lactamase ratio, 5 h; at 38 µM (top of the series) unless noted;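 note: carbachol stimulus at about its EC50 of 1 µM final; % is set by controls: 0 for no effect and ±100 for the full control effect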
Procedure, shortened: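 Jurkat cells carrying an NFAT-driven β-lactamase reporter and co-transfected muscarinic M1 receptor were treated with compound plus carbachol (1 uM final, an EC50 level) for 5 h at 37 °C. CCF4 loading followed for 1 h at RT; 460/530 nm ratio gave %activity.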

[4] = Stat Signaling Pathway (AID 446); settings: ME-180 (cervical carcinoma) SIE beta-lactamase reporter, IL-6 stimulated, 5 h;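 note: ME-180 cervical cancer cells given 40 pM IL-6 alongside compound; SIE-controlled beta-lactamase reporter measured as 460/530 nm FRET emission ratio; % is set by controls: 0 for no effect and ±100 for the full control effect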
Procedure, shortened: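 Normalization used AC90 stimulation (300 pM IL-6) and AC90 inhibition (125 nM pan-JAK inhibitor at 40 pM IL-6). The underlying signal is SIE-driven beta-lactamase in ME-180 cells after 5 h IL-6 exposure with compound.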

[5] = molecular target: Glucocorticoid receptor (Homo sapiens) (UniProt P04150); assay: GR-GFP Redistribution (AID 450;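 active = compounds whose dose series gives a full or clear partial fitted curve of increased nuclear translocation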; note: potency is the fitted concentration of half-maximal effect); settings: U2OS GR-GFP nuclear translocation, laser cytometry, 2 h
Sequence of Glucocorticoid receptor (Homo sapiens) (P04150 whole entry, looked up, the tested form may be a part): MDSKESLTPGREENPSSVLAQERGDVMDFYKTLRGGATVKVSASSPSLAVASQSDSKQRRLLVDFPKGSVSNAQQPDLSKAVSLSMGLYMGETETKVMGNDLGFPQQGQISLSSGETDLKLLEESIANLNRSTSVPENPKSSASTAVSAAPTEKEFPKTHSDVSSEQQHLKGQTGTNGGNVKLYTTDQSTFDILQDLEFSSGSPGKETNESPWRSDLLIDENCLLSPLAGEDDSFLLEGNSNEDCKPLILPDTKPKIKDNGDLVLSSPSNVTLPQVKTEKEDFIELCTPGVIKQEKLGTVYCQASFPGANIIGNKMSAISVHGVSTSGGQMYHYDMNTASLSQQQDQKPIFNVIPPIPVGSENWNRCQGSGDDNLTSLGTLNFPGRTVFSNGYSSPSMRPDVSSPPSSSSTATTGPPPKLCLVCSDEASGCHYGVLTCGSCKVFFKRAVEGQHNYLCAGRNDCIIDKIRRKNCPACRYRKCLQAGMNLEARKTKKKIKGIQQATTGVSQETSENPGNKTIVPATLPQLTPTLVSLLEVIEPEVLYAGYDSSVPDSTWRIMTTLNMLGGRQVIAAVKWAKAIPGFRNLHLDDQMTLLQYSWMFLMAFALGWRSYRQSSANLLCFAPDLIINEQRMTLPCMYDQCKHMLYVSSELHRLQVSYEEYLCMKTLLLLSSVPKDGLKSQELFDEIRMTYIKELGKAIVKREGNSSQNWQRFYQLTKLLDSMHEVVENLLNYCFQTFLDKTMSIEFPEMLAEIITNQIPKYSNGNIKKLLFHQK

[6] = molecular target: Glucocorticoid receptor (Homo sapiens) (UniProt P04150); assay: GR-EFC Redistribution (AID 451; calls by dose curve; note: potency is the fitted concentration of half-maximal effect); settings: CHO-K1 GR-EFC translocation, beta-gal luminescence, 2 h
Procedure, shortened: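 CHO-K1 cells stably expressing nuclear-localized β-gal enzyme acceptor and GR fused C-terminally to the enzyme donor fragment; ligand-driven nuclear translocation restores β-gal by complementation. Compounds titrated up to 46 uM final, 2 h at 37 °C; luminescence read.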

[7] = molecular target: Mitogen-activated protein kinase 10 (Mus musculus) (UniProt Q61831); assay: JNK3 AlphaScreen Assay (AID 530); settings: JNK3 lysate, c-Jun phosphorylation; series mostly up to 57.1 µM;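 note: kinase came from lysate of stimulated human HepG2 cells; signal reports phosphorylation of biotinylated GST-cJun 1-79 at Ser73 with 10 µM ATP; % is set by controls: 0 for no effect and ±100 for the full control effect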
Procedure, shortened: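 Biotinylated GST-cJun(1-79) served as substrate for JNK3 in HepG2 lysates stimulated with IL-1beta and TNF-alpha. ATP was 10 uM final, pH 7.6. Ser73 phosphorylation was quantified by AlphaScreen (680 nm excitation).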

[8] = Cell Viability - BJ (AID 421; calls by dose curve;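 note: potency is the fitted concentration of half-maximal effect; cells exposed to compound for 40 hours at 37 °C before readout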); settings: BJ fibroblast viability, qHTS
Procedure, shortened: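 Normal human BJ foreskin fibroblasts, 1500/well in complete medium, treated 40 hr at 37 °C. Cellular ATP by CellTiter-Glo luminescence; normalized to DMSO and 100 uM tamoxifen, AC50 from Hill fit.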

[9] = Cell Viability - Jurkat (AID 426;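 active = dose-dependent loss of cell ATP signal giving a full or clear fitted curve, ranked by lower potency value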; note: potency is the fitted concentration of half-maximal effect); settings: qHTS
Procedure, shortened: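 Luminescent ATP read-out (CellTiter-Glo, 20 min at room temperature) after 40 hr compound exposure at 37 °C of Jurkat E6-1 cells, 5000/well. Decreased ATP taken as cytotoxicity; AC50 from standard Hill equation.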

[10] = Cell Viability - Hek293 (AID 427;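 active = compounds whose dose-response curve shows a full or clear partial loss of cell viability, called from curve shape rather than a numeric limit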;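 note: potency is the fitted concentration of half-maximal effect; cells exposed to compound for 40 hours at 37 °C before reading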); settings: qHTS
Procedure, shortened: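 HEK293 cells in complete medium were exposed to compound for 40 hr at 37 °C, then cellular ATP was read by CellTiter-Glo luminescence. Data were normalized to DMSO (basal) and 100 uM tamoxifen (100% inhibition), and AC50 came from Hill fits.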

[11] = Cell Viability - HepG2 (AID 433; calls by dose curve;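 note: potency is the fitted concentration of half-maximal effect; potency for ATP loss meaning cytotoxicity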); settings: qHTS
Procedure, shortened: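 HepG2 cells, 1500 per well, treated 40 hr at 37 °C in complete medium; viability from intracellular ATP by CellTiter-Glo luminescence. Normalized to DMSO and 100 uM tamoxifen; AC50 from Hill fit of qHTS concentration-response.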

[12] = Cell Viability - MRC5 (AID 434; calls by dose curve;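 note: potency is the fitted concentration of half-maximal effect; potency reflects cytotoxicity seen as loss of intracellular ATP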); settings: MRC5 lung fibroblast viability, qHTS
Procedure, shortened: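 Decrease in intracellular ATP, quantified by luciferase light output, reflects compound toxicity toward MRC5 cells exposed for 40 hr in complete culture medium. Concentration-response curves, scaled between DMSO and 100 uM tamoxifen, gave AC50 values.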

[13] = Cell Viability - SK-N-SH (AID 435; calls by dose curve;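 note: potency is the fitted concentration of half-maximal effect; compound exposure lasted 40 h at 37 °C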); settings: SK-N-SH neuroblastoma cell viability qHTS
Procedure, shortened: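 SK-N-SH neuroblastoma cells (1500/well) treated 40 h at 37 °C in complete medium; viability read as cellular ATP by CellTiter-Glo luminescence. Normalized to DMSO and 100 uM tamoxifen; AC50 from Hill fits of qHTS concentration-response.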

[14] = Cell Viability - NIH 3T3 (AID 541; active = well fitted curve in the direction sought with a large enough effect; an effect the other way counts as inactive or inconclusive; note: potency is the fitted concentration of half-maximal effect; nearly all actives have a fitted effect of over 25% in size); settings: NIH 3T3 cell viability, qHTS; activity change, negative = cytotoxicity: at 92.2 µM (top of the series)
Procedure, shortened: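 qHTS format; 40 hr compound exposure, 37 °C; CellTiter-Glo luminescence (cellular ATP) read-out after 20 min at RT. Decrease in ATP = cytotoxicity; AC50 from standard Hill fit.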

[15] = Cell Viability - HUV-EC-C (AID 542; active = well fitted curve in the direction sought with a large enough effect; an effect the other way counts as inactive or inconclusive; note: % is set by controls: 0 for no effect and ±100 for the full control effect; nearly all actives have a fitted effect of over 35% in size); settings: HUV-EC-C endothelial cell viability, qHTS; series mostly up to 92.2 µM
Procedure, shortened: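 Luminescent ATP read-out (CellTiter-Glo, 20 min room temperature) after 40 hr compound treatment of HUV-EC-C cells at 37 °C. Concentration-response data fitted with the standard Hill equation to give AC50; tamoxifen and doxorubicin served as positive controls.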

[16] = Cell Viability - SH-SY5Y (AID 544; active = well fitted curve in the direction sought with a large enough effect; an effect the other way counts as inactive or inconclusive; note: potency is the fitted concentration of half-maximal effect; nearly all actives have a fitted effect of over 55% in size); settings: SH-SY5Y neuroblastoma cell viability; viability change, negative = cytotoxic: at 92.2 µM (top of the series)
Procedure, shortened: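 SH-SY5Y, 1500 cells/well, 5 hr pre-incubation 37 °C; cpd 40 hr 37 °C; CellTiter-Glo 20 min RT; luminescence (ATP) read. qHTS concentration-response, Hill fit → AC50. Tamoxifen, doxorubicin as positive controls.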

[17] = Cell Viability - Renal Proximal Tubule (AID 545; active = well fitted curve in the direction sought with a large enough effect; an effect the other way counts as inactive or inconclusive;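 note: 0% = DMSO only and -100% = 100 µM tamoxifen; nearly all actives have a fitted effect of over 40% in size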); settings: renal proximal tubule cells viability, primary cells of rat origin; activity change, negative = cytotoxicity: at 91.7 µM (top of the series)
Procedure, shortened: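 Rat renal proximal tubule primary cells, 1000/well, exposed to compounds for 40 hr at 37 °C in complete medium; cellular ATP read by CellTiter-Glo luminescence. AC50 from concentration-response fitted with standard Hill equation.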

CN(C)C(N)=NCCC[C@H](N)C(=O)O
activity change, negative = inhibition ([1]; at 38 µM (top of the series)): 3.1%
Potency [2]: inactive
activity change, negative = inhibition [3]: -0.969%
activity, negative = inhibition ([4]; at 38 µM (top of the series)): -11.7%
Potency [5]: > 46 µM
Potency [6]: > 46 µM
Potency [7]: inactive

O=C(Nc1cccc(C(=O)Nc2ccc(S(=O)(=O)O)c3cc(S(=O)(=O)O)cc(S(=O)(=O)O)c23)c1)Nc1cccc(C(=O)Nc2ccc(S(=O)(=O)O)c3cc(S(=O)(=O)O)cc(S(=O)(=O)O)c23)c1
activity change, negative = inhibition ([1]; at 38 µM (top of the series)): -2.72%
Potency [2]: inactive
activity change, negative = inhibition [3]: 4.75%
activity, negative = inhibition ([4]; at 38 µM (top of the series)): -0.505%
Potency [5]: > 46 µM
Potency [6]: > 46 µM

Oc1ccccc1O
activity change, negative = inhibition ([1]; at 38 µM (top of the series)): -9.38%
Potency [2]: inactive
Potency [8]: > 92 µM
Potency [9]: 3.17 µM (active)
Potency [10]: 30.1 µM (active)
Potency [11]: > 92 µM
Potency [12]: > 92 µM
Potency [13]: > 92 µM
activity change, negative = inhibition [3]: 1.49%
Potency [5]: > 46 µM
Potency [6]: > 46 µM
Potency [7]: inactive
Potency [14]: 1.26 µM (active)
Potency [15]: inactive
Potency [16]: 10 µM (active)
activity change, negative = cytotoxicity [17]: -24.1%

CC(C)(C=O)Cc1cc(C(C)(C)C)c(O)c(C(C)(C)C)c1
activity change, negative = inhibition ([1]; at 38 µM (top of the series)): 5.89%
Potency [2]: 25.1 µM (active)
activity change, negative = inhibition [3]: -17.5%
activity, negative = inhibition ([4]; at 38 µM (top of the series)): -12.1%
Potency [5]: > 46 µM
Potency [6]: > 46 µM
Potency [7]: inactive

O=C(O)c1cc([N+](=O)[O-])ccc1NCCCc1ccccc1
activity change, negative = inhibition ([1]; at 38 µM (top of the series)): -8.1%
Potency [2]: 31.6 µM (active)
activity change, negative = inhibition [3]: 5.3%
activity, negative = inhibition ([4]; at 38 µM (top of the series)): -16.2%
Potency [5]: > 46 µM
Potency [6]: > 46 µM
Potency [7]: inactive

NCCNC(=O)c1ncsc1-c1cccc(F)c1
activity change, negative = inhibition ([1]; at 38 µM (top of the series)): 0.181%
Potency [2]: 10 µM (active)
activity change, negative = inhibition [3]: -3.73%
activity, negative = inhibition ([4]; at 38 µM (top of the series)): 3.48%
Potency [5]: > 46 µM
Potency [6]: > 46 µM
Potency [7]: inactive

CNCC[C@H](Oc1ccc(C(F)(F)F)cc1)c1ccccc1
activity change, negative = inhibition ([1]; at 17.2 µM (top of the series)): 21.4%
activity change, negative = inhibition ([1]; at 38 µM (top of the series)): 29.8% and 23.7%
Potency [2]: 20 µM (active) and 5.01 µM (active) and 31.6 µM (active)
activity change, negative = inhibition [3]: -28% and -21.6% and -27.9%
activity, negative = inhibition ([4]; at 17.2 µM (top of the series)): -1.77%
activity, negative = inhibition ([4]; at 38 µM (top of the series)): -30.6% and 21.5%
Potency [7]: inactive

NC(=O)C(=O)O
activity change, negative = inhibition ([1]; at 38 µM (top of the series)): 0.648%
Potency [2]: inactive
activity change, negative = inhibition [3]: 5.77%
activity, negative = inhibition ([4]; at 38 µM (top of the series)): -1.18%
Potency [5]: > 46 µM
Potency [6]: > 46 µM
Potency [7]: inactive
